An excerpt weighted towards active compounds, which were near 10% of everything screened.
BAZ2B block – BAZ2B (human) inhibition; Q9UIF8; AlphaScreen BAZ2B-H3K14Ac peptide displacement; Potency, µM (doses to about 114 µM), usual class: inhibitors; 4.4% of 360,000 active; AID 504333; further: nearly all actives have a fitted effect of over 60% in size
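BAZ2B 50 nM plus b-H3(5-23)K14Ac 50 nM, PBS pH 7.4/0.01% Tween-20, 30 min RT; compound added (max 110 uM), 30 min RT; streptavidin donor/Ni-chelate acceptor beads 10 ug/mL final, 20 min dark; AlphaScreen read.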
CtBP-E1A blk – blocks the CtBP interaction with E1A; 0.49% of 340,000 active; AlphaScreen GST-E1A/His-CtBP binding, 1536-well; hits give low values; activity change, % (no concentration beside the values); in the data active means activity change below about -65%; inconclusive means mostly about -30% to -63%
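Protein mix (5X: 125 nM each GST-E1A, His-CtBP) was incubated with pinned compound 2 h at 37 deg C in dark, in 50 mM Tris pH 8.0 buffer with 300 mM NaCl. Glutathione donor and nickel acceptor beads followed; AlphaScreen signal read after 1 h.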
G9a inh – inhibitors of human histone lysine methyltransferase G9a; 8.8% of 350,000 active; G9a H3K9 monomethylation, AlphaScreen, 2 h; Q96KQ7; Potency, µM (doses to about 102 µM), usual class: inhibitors; further: nearly all actives have a fitted effect of over 75% in size
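Methyltransferase reactions run at room temperature for 2 h (20 nM enzyme, 500 nM biotin-H3K9 peptide, 20 uM SAM) after a 15 min compound preincubation; product detected by AlphaScreen beads and anti-H3K9me1 antibody.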
Six1-Eya2 inh – blocks human Six1 binding to Eya2 | Q15475+O00167 | AlphaScreen GST-Six1/His-Eya2 binding, biochemical; hits give low values | activity change, % (concentration not given with the values) | 0.56% of 360,000 active | AID 651725; in the data active means activity change below about -65%; inconclusive means mostly about -30% to -63%
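Compounds are tested against tagged Six1 and Eya2 proteins bridged by glutathione donor and nickel acceptor beads; after a one-hour incubation at 37 °C without light, AlphaScreen emission is recorded.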
HP1b binding inh – inhibitors of HP1-beta chromodomain binding to methylated histone tails; AlphaScreen HP1-beta / biotin-H3K9me3 peptide binding; Potency, µM (doses to about 114 µM), hits mostly inhibitors; 0.56% of 390,000 active; AID 540317; further: nearly all actives have a fitted effect of over 70% in size
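Compound inhibition of the preformed complex between 50 nM HP1-beta and 50 nM biotinylated H3K9me3 peptide was read by AlphaScreen. Buffer was PBS pH 7.4 with 0.01% Tween-20. Incubations ran 30 min at room temperature, with 10 ug/mL donor/acceptor beads.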
JMJD2A Tudor inh – inhibitors of human JMJD2A Tudor domain | Potency, µM (titrated, usually from 114 µM), most hits filed as inhibitors | 4.4% of 390,000 active | O75164 | AlphaScreen JMJD2A-Tudor / H3K4me3 peptide binding | AID 504339; further: nearly all actives have a fitted effect of over 50% in size
Numbers stand for hits; [ ] = another dose, or the depositor's remark. Unless noted, the call rests on the fitted dose curve; in most records, active means well fitted inhibition curve with a large enough effect; inconclusive means small, poorly fitted or top-dose-only effect; inactive means no such curve, though single readings can be large or run the other way.

`CNC1CCc2cc(OC)c(OC)c(OC)c2-c2ccc(OC)c(=O)cc21` (stereo unspecified) gave G9a inh inactive[12.7 µM].
For COC(=O)CCc1sc(Nc2ccc(OC)cc2)nc1-c1ccc(OC)cc1 the results were BAZ2B block inactive, G9a inh 8.9µM, HP1b binding inh inactive and JMJD2A Tudor inh inconclusive.
CCOc1ccccc1OCC(=O)Nc1cc(S(=O)(=O)N2CCCCC2)ccc1N1CCN(CC)CC1 was read as BAZ2B block inactive, CtBP-E1A blk inactive, G9a inh 3.5µM, Six1-Eya2 inh inactive, HP1b binding inh inactive and JMJD2A Tudor inh inactive.
For Cc1cc(C)n(-c2nc(C(=O)O)cs2)n1 the results were BAZ2B block inconclusive, CtBP-E1A blk inactive, G9a inh 50µM, Six1-Eya2 inh inactive, HP1b binding inh inactive and JMJD2A Tudor inh inactive.
N#C/C(=C\c1ccc(O)c(Br)c1)C(=O)N1CCCCC1 was read as BAZ2B block inactive, CtBP-E1A blk inactive, Six1-Eya2 inh inactive, HP1b binding inh inactive and JMJD2A Tudor inh inactive.
Screening COc1ccc2oc(C(=O)NCC(c3ccco3)N(C)C)c(C)c2c1 (stereo unspecified) returned BAZ2B block 50µM, CtBP-E1A blk inactive, G9a inh inconclusive, Six1-Eya2 inh inactive, HP1b binding inh inactive and JMJD2A Tudor inh inactive.
`COC(=O)C1=C(C)NC(=S)NC1c1ccc(-c2cccc(Cl)c2)o1` (stereo unspecified) gave BAZ2B block inconclusive, CtBP-E1A blk inactive, G9a inh 10µM, Six1-Eya2 inh inactive, HP1b binding inh inactive and JMJD2A Tudor inh inactive.
For CC(=NNC(=S)Nc1cccc(Cl)c1)c1ccccn1 the results were CtBP-E1A blk -95.7, Six1-Eya2 inh -90.8, HP1b binding inh inconclusive and JMJD2A Tudor inh 25.1µM.
`O=C(N/N=C/c1cccc(O)c1)c1cc(-c2ccccc2)nc2ccccc12` gave BAZ2B block inactive, CtBP-E1A blk inactive, G9a inh inconclusive, Six1-Eya2 inh inactive, HP1b binding inh inactive and JMJD2A Tudor inh inactive.
Screening O=C(Oc1ccccc1C(=S)N1CCOCC1)c1cccc([N+](=O)[O-])c1 returned BAZ2B block inactive, CtBP-E1A blk inactive, G9a inh 79.4µM, Six1-Eya2 inh inactive, HP1b binding inh inactive and JMJD2A Tudor inh inconclusive.
Screening COc1ccc(C(=O)NC(=S)Nc2ccc(CN3CCCCC3)cc2)cc1Cl returned BAZ2B block inconclusive, CtBP-E1A blk inactive, G9a inh 13µM, Six1-Eya2 inh inactive, HP1b binding inh inactive and JMJD2A Tudor inh inconclusive.
O=C(COC(=O)c1ccc(Cl)nc1)NC(=O)c1ccccc1 was read as BAZ2B block inactive, CtBP-E1A blk inactive, Six1-Eya2 inh inactive, HP1b binding inh inactive and JMJD2A Tudor inh inactive.
Screening COc1ccc(C(=S)N2CCCCC2)cc1Br returned BAZ2B block inactive, CtBP-E1A blk inactive, G9a inh inactive, Six1-Eya2 inh inactive, HP1b binding inh inactive and JMJD2A Tudor inh inconclusive.
For COc1cc(C2SCC(=O)N2CCN2CCCCC2)ccc1O (stereo unspecified) the results were BAZ2B block inactive, CtBP-E1A blk inactive, G9a inh 50.1µM, Six1-Eya2 inh inactive, HP1b binding inh inactive and JMJD2A Tudor inh inactive.
For Cc1cccc(N2C(=O)C=CC2=O)c1 the results were CtBP-E1A blk inactive, Six1-Eya2 inh inactive, HP1b binding inh inconclusive and JMJD2A Tudor inh 20µM.
Cc1ccc(N(C)S(=O)(=O)c2ccc3[nH]cc(C(=O)O)c(=O)c3c2)cc1C was read as BAZ2B block inactive, G9a inh inactive, HP1b binding inh inactive and JMJD2A Tudor inh inactive.
`CCC(=O)N1CCC1(C)C(=O)Nc1ccc(Cl)c(Cl)c1` (stereo unspecified) gave CtBP-E1A blk inactive and Six1-Eya2 inh inactive.
`O=C1Nc2ccccc2-n2nnnc2C1N1CCc2ccccc2C1` (stereo unspecified) gave CtBP-E1A blk inactive and Six1-Eya2 inh inactive.

Source: PubChem (National Center for Advancing Translational Sciences (NCATS))
